Measurements as given in PubChem BioAssay (NCI).
About 83,000 compounds went through this panel and 20% of them were active in at least one assay; those are over-represented in the sample as a whole.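 Treatment: one concentration, 48 hours, 96-well format. Scoring: percent growth, with anything below 10 considered active.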 Unmarked numbers belong to inactive results. Calls of active or inactive are those of the source.

Experiments:
Assay in all cases: NCI-60 one-dose screen, 48 h (100 = growth as untreated, 0 = no growth, -100 = all killed)
NCI-H226 lung = details: 10 µM
NCI-H322M lung = details: 10 µM
HOP-62 NSCLC = details: 10 µM
NCI-H460 lung = details: 10 µM
A549/ATCC NSCLC = details: 10 µM
786-0 renal = details: 10 µM
COLO 205 colon = details: 10 µM
DU-145 prostate = details: 10 µM
SF-268 CNS = details: 10 µM
SF-295 CNS = details: 10 µM
SF-539 CNS = details: 10 µM
HT29 colon = details: 10 µM
SNB-75 CNS = details: 10 µM
SNB-19 CNS = details: 10 µM
U251 CNS = details: 10 µM
PC-3 prostate = details: 10 µM
EKVX NSCLC = details: 10 µM
UO-31 renal = details: 10 µM
ACHN renal = details: 10 µM
HL-60(TB) leukemia = details: 10 µM unless noted

Row | Structure (SMILES) | growth (NCI-H226 lung) | growth (NCI-H322M lung) | growth (HOP-62 NSCLC) | growth (NCI-H460 lung) | growth (A549/ATCC NSCLC) | growth (786-0 renal) | growth (COLO 205 colon) | growth (DU-145 prostate) | growth (SF-268 CNS) | growth (SF-295 CNS) | growth (SF-539 CNS) | growth (HT29 colon) | growth (SNB-75 CNS) | growth (SNB-19 CNS) | growth (U251 CNS) | growth (PC-3 prostate) | growth (EKVX NSCLC) | growth (UO-31 renal) | growth (ACHN renal) | growth (HL-60(TB) leukemia)
1 | CC1=C[C@H]2O[C@@H]3C[C@H]4OC(=O)/C=C\C=C\[C@H]([C@@H](C)O)OCC/C(C)=C/C(=O)OC[C@@]2(CC1)[C@]4(C)[C@]31CO1 | -50.5% (active) | -19% (active) | -42.9% (active) | -7.38% (active) | -25.6% (active) | -43.6% (active) | -62.3% (active) | -17.5% (active) | -1.73% (active) | -37.5% (active) | -39.2% (active) | -27.7% (active) | -50.1% (active) | -6.9% (active) | -17.3% (active) | -23.9% (active) | -25.1% (active) | -29.4% (active) | -16.1% (active) | –
2 | CC(C)=CCc1c2c(c(O)c3c1O[C@]14C(=C[C@@H]5C[C@H]1C(C)(C)O[C@@]4(C/C=C(/C)C(=O)O)C5=O)C3=O)C=CC(C)(C)O2 | -2.64% (active) | -84.9% (active) | -71.1% (active) | -67.4% (active) | -43.9% (active) | -82.7% (active) | -79.8% (active) | -100% (active) | -75.1% (active) | -64.5% (active) | -38.9% (active) | -86.7% (active) | -62.3% (active) | -50.9% (active) | -87.7% (active) | -37.8% (active) | -62.3% (active) | -76% (active) | -82.6% (active) | -33.7% (active)
3 | N#Cc1nc(-c2ccccc2)oc1N1CCC(S(=O)(=O)F)CC1 | 98.4% | 115% | 95.9% | 106% | 102% | 81.5% | 114% | 101% | 92.3% | 100% | 91.1% | 102% | 102% | 98.6% | 98.6% | 99.3% | 103% | 86.7% | 94.6% | 98.6%
4 | COc1cc2c(O[C@@H]3OC[C@H](O)[C@H](O)[C@H]3O)c3c(c(-c4ccc5c(c4)OCO5)c2cc1OC)C(=O)OC3 | 80.7% | 82% | 59.1% | 71.9% | 91% | 78.9% | 11.6% | 53.2% | 66.7% | 40.5% | 53.6% | 38.6% | 18% | 97% | 54.8% | 67.1% | 70% | 82.2% | 67.6% | 32.6%
5 | C[C@@H]1C[C@H]2C(=O)O[C@@H](C)C(NC(=O)[C@H](Cc3cc(F)cc(F)c3)NC(=O)Nc3ccc(OS(=O)(=O)F)cc3)C(=O)N3CCC[C@H]3C(=O)N3CCO[C@H](C)[C@H]3C(=O)N[C@@H](CO)C(=O)N2C1 (some centres not stated) | -3.99% (active) | 54% | 33% | 17% | 31% | 42.7% | -19.1% (active) | 28% | 33.2% | 11.4% | 39.5% | 34.6% | 34.4% | 24.2% | 29.6% | 19.9% | 34% | 88.7% | 93.5% | 13.3%
6 | CC1=C[C@H]2O[C@@H]3C[C@@H](O)[C@](C)([C@@]2(C)CC1)[C@@]31CO1 | 29.9% | 24.9% | 15.7% | 13.2% | 16.2% | 24.1% | 3.33% (active) | 19.4% | 29.3% | 27.2% | 23.9% | 11.4% | 28.7% | 18.9% | 15.4% | 31.5% | 38.3% | 16.7% | 22.2% | -20.9% (active)
7 | CCC(C)[C@H]1C(=O)O[C@H](C(C)C)C(=O)N(C)[C@@H](C(C)C)C(=O)O[C@H](C(C)C)C(=O)N(C)[C@@H](C(C)C)C(=O)O[C@H](C(C)C)C(=O)N1C (some centres not stated) | 21.2% | 14.3% | 15% | 7.94% (active) | 14.5% | 20.9% | -74.7% (active) | 26.9% | 21.9% | 9.15% (active) | 19.1% | 9.91% (active) | 2.63% (active) | 21.6% | 13.5% | 12.2% | 24% | -10.8% (active) | 9.28% (active) | -48.8% (active)
8 | COc1cc2c(O[C@@H]3OC[C@H](OC(C)=O)[C@H](OC(C)=O)[C@H]3O)c3c(c(-c4ccc5c(c4)OCO5)c2cc1OC)C(=O)OC3 | 2.53% (active) | 61.5% | 36.9% | 10.7% | 12.4% | 20% | 5.65% (active) | 43% | 42.4% | -43% (active) | 25.6% | 9% (active) | 6.09% (active) | 58.7% | 28.5% | 26.5% | 39.5% | 50% | 29% | 26%
9 | NC1CCc2cc(O)c(O)cc2C1 (configuration not stated) | 90.7% | 98.6% | 100% | 87% | 82.3% | 84.7% | 80.7% | 94.3% | 104% | 95% | 94.8% | 39.7% | 82.6% | 98% | 79.6% | 76.1% | 93.9% | 85.1% | 96.9% | 32.9%
10 | CC(=O)O[C@@H]1C[C@H]2O[C@@H]3C=C(C)CC[C@]3(C)[C@]1(C)[C@]21CO1 | 22.3% | 18.8% | 6.11% (active) | 6.94% (active) | 12.8% | 7.07% (active) | -61.3% (active) | 16.8% | 15.3% | 34.1% | -23.1% (active) | 8.97% (active) | 29.4% | 3.18% (active) | 5.85% (active) | 24.8% | 26% | 53.3% | 23% | -33.9% (active)
11 | CC1=C2C(=C[C@@](C)(COS(C)(=O)=O)[C@@H]2O)C(=O)[C@](C)(O)C12CC2 | -15.3% (active) | 4.33% (active) | 0.685% (active) | 7.36% (active) | 11.3% | 4.19% (active) | -33.7% (active) | 9.22% (active) | 5.21% (active) | -2.13% (active) | -26.2% (active) | 3.64% (active) | -74.6% (active) | 4.72% (active) | 7.54% (active) | 6.69% (active) | 4.37% (active) | -8.95% (active) | -0.611% (active) | -9.62% (active)
12 | C[C@@H]1CCC/C=C/[C@H]2C[C@@H](O)C[C@@H]2[C@@H](O)/C=C/C(=O)O1 | 7.32% (active) | 6.35% (active) | 1.72% (active) | 18.2% | 16.1% | -31.4% (active) | -84.3% (active) | 28.4% | 17.6% | 21.6% | 31.7% | 0.531% (active) | 47% | 30.2% | 17.6% | 19.5% | 11.5% | 6.57% (active) | 9.31% (active) | -22.7% (active)
13 | CC1=C(CCC=NNC(N)=O)C2=C(C)C3(CC3)[C@@](C)(O)C(=O)C2=C1 | -41.6% (active) | -16.2% (active) | -55.2% (active) | -29.2% (active) | 4.54% (active) | -37.6% (active) | -86.4% (active) | -9.85% (active) | -17.8% (active) | -6.5% (active) | -58.5% (active) | -9.67% (active) | -63.9% (active) | 3.45% (active) | 4.6% (active) | 1.22% (active) | -12.8% (active) | -29.1% (active) | -10.3% (active) | –
14 | N#Cc1c(-n2c(Br)c(Br)c3cc(Br)ccc32)[nH]c2c(Br)cc(Br)cc12 | -20.5% (active) | 0.977% (active) | -50.9% (active) | -2.03% (active) | 10.3% | -19.1% (active) | -89.6% (active) | 17% | 9.61% (active) | -67% (active) | 6.25% (active) | -15.1% (active) | -9.71% (active) | 15% | 2.86% (active) | -8.16% (active) | 3.62% (active) | 1.66% (active) | 1.41% (active) | 1.07% (active)
15 | CC1=C(CN(O)C(N)=O)C2=C(C)C3(CC3)[C@](C)(O)C(=O)C2=C1 | 105% | 26.8% | 11.4% | 1.16% (active) | 0.401% (active) | 14.9% | -11.9% (active) | 10% | 13.6% | 0.35% (active) | -1.94% (active) | 3.85% (active) | -22.2% (active) | 32.5% | 23.8% | 8.93% (active) | 8.16% (active) | -20.3% (active) | -5.65% (active) | –
